# Screens deposited in PubChem BioAssay by several laboratories.
# Rows were chosen to be rich in hits. Some 1.8% of all compounds tested hit in one or more screens of this group.
# MBD2 inh: inhibitors of MBD2 binding to methylated DNA, primary screen, biochemical, TR-FRET, DNA-binding domain, human; MBD2 binding to methylated oligonucleotide; inhibition, % at 4.4 µM; 370,000 compounds, 0.31% hits; AID 686964, 2013; in the data active = inhibition above about 13%
# Neddylation inh: inhibitors of cullin neddylation, primary screen, biochemical, TR-FRET, uHTS, NAE and Ubc12; calls only at 25 µM; NEDD8-conjugating enzyme Ubc12 (Homo sapiens) + NEDD8-activating enzyme E1 regulatory …; 360,000 compounds, 0.58% hits; in the data active = inhibition above about 36%
# Target sequence (P61081 whole entry, looked up): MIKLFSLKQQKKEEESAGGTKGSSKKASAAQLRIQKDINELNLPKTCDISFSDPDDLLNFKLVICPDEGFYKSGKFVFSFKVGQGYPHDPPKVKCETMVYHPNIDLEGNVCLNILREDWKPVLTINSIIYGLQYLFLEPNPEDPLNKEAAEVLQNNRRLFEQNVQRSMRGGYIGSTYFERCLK
# Target sequence (Q13564 whole entry, looked up): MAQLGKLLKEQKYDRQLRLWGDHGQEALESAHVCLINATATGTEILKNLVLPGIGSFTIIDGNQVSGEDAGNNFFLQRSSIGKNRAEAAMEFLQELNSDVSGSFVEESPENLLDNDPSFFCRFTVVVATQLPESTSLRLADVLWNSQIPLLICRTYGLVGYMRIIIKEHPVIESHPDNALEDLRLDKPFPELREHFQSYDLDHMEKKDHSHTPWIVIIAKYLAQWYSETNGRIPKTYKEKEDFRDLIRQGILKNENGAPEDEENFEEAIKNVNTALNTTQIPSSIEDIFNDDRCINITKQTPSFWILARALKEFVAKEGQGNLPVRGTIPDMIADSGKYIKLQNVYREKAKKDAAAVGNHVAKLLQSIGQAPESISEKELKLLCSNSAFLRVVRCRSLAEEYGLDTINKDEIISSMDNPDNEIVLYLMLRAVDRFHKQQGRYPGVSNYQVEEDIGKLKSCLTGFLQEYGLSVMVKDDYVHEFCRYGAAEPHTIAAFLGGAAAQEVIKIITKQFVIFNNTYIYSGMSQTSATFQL
# UHRF1 binding: UHRF1 methylated DNA binding inhibitors, primary screen, counter-screen for MBD2 inhibitor project, biochemical, TR-FRET, human UHRF1, single concentration. inhibition, % at 4.4 µM. AID 687016, 2013. 370,000 compounds, 0.75% hits. E3 ubiquitin-protein ligase UHRF1 (Homo sapiens), Q96T88. UHRF1 binding to methylated oligo; in the data active = inhibition above about 21%;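 also: UHRF1 SRA domain binding a hemimethylated CpG hairpin DNA probe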
# UBC13 inh: UBC13 polyubiquitin chain formation inhibitors, primary screen, biochemical, TR-FRET, uHTS | 330,000 compounds, 0.47% hits | inhibition, % at 20 µM | Ubiquitin-conjugating enzyme E2 N (Homo sapiens), P61088; in the data active = inhibition above about 45%, passing the limit was not always enough; inconclusive = no clear call, values can overlap the other calls
# Casp3 counter: CASP3 inhibitor validation, counterassay for project on UBE2N polyubiquitination blockers, biochemical, one dose. shares compounds with UBC13 inh. Recombinant caspase-3, Caspase-Glo 3/7 luminescence, 60 min. inhibition, % at 20 µM. 1,400 compounds, 4% hits. AID 488856, 2010;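 active = mean inhibition across replicates above about 26%, limit read from the data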
# UBC13 conf: UBC13 polyubiquitination inhibitors, single-point retest, confirmation, biochemical, TR-FRET, single concentration; shares compounds with UBC13 inh; inhibition, % at 10 µM; 1,400 compounds, 68% hits; in the data active = inhibition above about 45%; inconclusive = no clear call, values can overlap the other calls
# A number is an active result; . = inactive; ? = inconclusive; / = no result given; + = active, no number.
SMILES,MBD2 inh,Neddylation inh,UHRF1 binding,UBC13 inh,Casp3 counter,UBC13 conf
COc1ccc(-c2sc3ccccc3c2-c2ccc(OCCN3CCCCC3)cc2)cc1,.,.,.,72,.,?
COC(=O)c1c(NC(=O)c2nc3ccccc3s2)sc2c1CCN(C(C)=O)C2,/,.,/,104,.,94
CCOC(=O)/C(=C\c1cccc(O)c1)c1nc2sc(C)c(C)c2c(=O)[nH]1,.,.,.,67,.,66
c1ccc(-c2oc3ncnc(NCCCn4ccnc4)c3c2-c2ccccc2)cc1,/,/,/,.,/,/
C#CCOCCOCCOCCNc1nc(N2CCN(C(=O)[C@H](CCCCN)n3cc([C@@H](N)CC(C)C)nn3)CC2)nc(N2CCN(C(=O)[C@H](Cc3cc4ccccc4[nH]3)n3cc([C@@H](N)Cc4ccc(O)cc4)nn3)CC2)n1,/,.,/,103.4,.,116.2
COC(=O)c1cc(NCc2ccccc2F)ccc1N1CCOCC1,.,.,.,.,/,/
C#CCOCCOCCOCCNc1nc(N2CCN(C(=O)[C@H](CCCCN)n3cc([C@@H](N)C(C)CC)nn3)CC2)nc(N2CCN(C(=O)[C@H](Cc3ccc(O)cc3)n3cc([C@@H](N)CC(C)C)nn3)CC2)n1 (some centres undefined),.,.,.,57,.,.
CCC(C)[C@H](NC(=O)NCc1ccc(OC)c(OC)c1)C(=O)O (some centres undefined),.,.,.,.,/,/
CCCc1cc(C(=O)Nc2ccc(F)c(Cl)c2)no1,.,.,.,.,/,/
Nc1nc(N)c2cc(Sc3ccc(Cl)cc3)ccc2n1,.,.,.,/,/,/
C#CCOCCOCCOCCNc1nc(N2CCN(C(=O)CCCCCCCCCCNC(=O)Cn3cc(CCCCCN)nn3)CC2)nc(N2CCN(C(=O)CCCCCCCCCCNC(=O)[C@@H]([C@H](C)O)n3cc(C)nn3)CC2)n1,/,.,/,116,.,118
Cc1ccc(-c2csc(NC(=O)CSc3nc4ccccc4c(=O)n3CCCN(C)C)n2)cc1,.,.,.,89,.,94
O=C(CSc1nnc(COc2ccccc2F)n1-c1ccccc1)NC1CCS(=O)(=O)C1 (centres undefined),.,.,.,.,/,/
CCOC(=O)c1ccc(NC(=S)N2CCN(c3ccc(N4CCOCC4)nn3)CC2)cc1,.,/,.,.,/,/
O=C(CSc1nc2ccsc2c(=O)n1Cc1ccccc1)NCc1ccco1,.,.,.,50.3,.,67.6
O=C(C[n+]1cccc(CNC(=O)c2ccc(OC(F)F)cc2)c1)Nc1ccccc1Cl,.,.,.,.,/,/
CCC[C@@H](CN1CCC[C@H]1CN1C(N)=NC[C@H]1CC(C)C)N1C[C@@H](Cc2ccccc2)N(CCc2ccc(Cl)c(Cl)c2)C1=N,.,.,.,82,.,89
CCOc1ccc(NC(=O)CCCOc2cc(=O)n(C)c3ccccc23)cc1,.,.,.,74,.,76
Cc1ccc(NC(=O)COc2ccc3c(c2)CCC3)nc1,.,.,.,.,/,/
CN1Cc2c(N3CCOCC3)nc3sc(C(=O)c4ccc(Br)cc4)c(N)c3c2CC1(C)C,.,+,.,51,.,85
Oc1ccc(NC(=S)N=Nc2c(O)[nH]c3ccccc23)cc1,.,.,.,92,.,103
O=C(C[n+]1cccc(CNC(=O)c2ccc(OC(F)F)cc2)c1)Nc1ccc(SC(F)F)cc1,.,.,.,55,.,102
C#CCOCCOCCOCCNc1nc(N2CCN(C(=O)CCCCCCCCCCNC(=O)Cn3cc(C[C@@H](C)O)nn3)CC2)nc(N2CCN(C(=O)CCCCCCCCCCNC(=O)[C@@H]([C@H](C)CC)n3cc(CCCCCN)nn3)CC2)n1,/,.,/,120,.,121
CCOC(=O)c1cccc(Nc2nc(-c3cccnc3)nc3ccccc23)c1,.,.,.,60,.,70
C#CCOCCOCCOCCNc1nc(N2CCN(C(=O)[C@H]([C@@H](C)CC)n3cc([C@@H](N)CC(C)C)nn3)CC2)nc(N2CCN(C(=O)[C@H](Cc3cc4ccccc4[nH]3)n3cc([C@@H](N)Cc4ccc(O)cc4)nn3)CC2)n1,/,/,/,73.7,.,65.9
SMILES,MBD2 inh,Neddylation inh,UHRF1 binding,UBC13 inh,Casp3 counter,UBC13 conf
CC(C)(C)c1cc(NCCCn2ccnc2)n2ncc(-c3ccc(Cl)cc3)c2n1,.,/,.,52,.,77
CCn1c(=O)cc(SCC(=O)NCCCN2CCN(c3ccccc3F)CC2)c2ccccc21,/,.,/,58,.,?
CC(=O)Nc1ccc(S(=O)(=O)N2CCN(CC(O)COc3ccc4ccccc4c3)CC2)cc1 (centres undefined),.,.,.,47,.,49
Cc1ccc2nc(N3C(=O)C(O)=C(C(=O)c4ccc(C)o4)C3c3ccco3)sc2c1 (centres undefined),.,.,.,.,/,/
CCCCNC(=S)N/N=C/c1ccc(C)s1,.,.,.,.,/,/
Cc1cccc(OCC(=O)Nc2cc(NC(=O)COc3cccc(C)c3)cc(C(=O)O)c2)c1,.,.,.,.,/,/
Oc1ccc(-c2csc(Nc3ccc4c(c3)OCO4)n2)c(O)c1,.,.,.,/,/,/
O=C(/C=C/c1ccc(Br)cc1)c1ccco1,.,.,.,.,/,/
CCC[C@@H](CN1CCC[C@H]1CN1C(N)=NC[C@@H]1Cc1ccccc1)N1C[C@@H](Cc2ccccc2)N(CCc2ccc(Cl)c(Cl)c2)C1=N,.,.,.,75,.,77
NNC(=O)CSc1c(-c2cccs2)[nH]c2ccccc12,.,.,.,.,/,/
CC12CCC3C(C1)C(C(=O)O2)C(=O)OC3(C)C (centres undefined),.,.,.,/,/,/
NCCCC[C@@H]1NC(=O)c2cc([N+](=O)[O-])cc(F)c2NCCCC[C@@H](C(N)=O)NC(=O)CNC1=O,.,.,.,85,.,77
CCOC(=O)C1=C(COC(=O)c2cc(OC)c(OC)c(OC)c2)NC(=O)NC1C (centres undefined),.,.,.,62,.,84
CCC[C@@H](CN1CCC[C@H]1CN1C(N)=NC[C@H]1CC(C)C)N1C[C@@H](Cc2ccccc2)N(CCCC2CCCC2)C1=N,.,.,.,77,.,83
CNC(=O)c1c(NC(=O)c2cccc(N3C(=O)CCC3=O)c2)sc2c1CCC2,.,.,.,50,.,.
CC(=O)c1sc(NC(=O)c2cc(-c3ccccc3)nn2-c2ccccc2)nc1C,.,.,.,.,/,/
COc1cccc(-c2nn(-c3ccccc3)cc2CO)c1,.,.,.,.,/,/
COc1ccc(CCNC(=O)C2CCN(S(=O)(=O)c3ccc4c(c3)oc(=O)n4C)CC2)cc1OC,.,.,.,.,/,/
